# From PubChem BioAssay (NCI)
# This is part of a sample that, as a whole, favours compounds with a hit. Of some 79,000 tested, about 15% had one in any assay. A number with no mark means an inactive call. Calls of active or inactive are those of the source. No stated cut-off is given here; in the data, active means growth inhibition above about 70%; inactive means the rest.
# Columns and labels:
# [1] = NCI Yeast Anticancer Drug Screen. Data for the rad50 strain (AID 155);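 further: 0% = growth of vehicle-only cultures of the same strain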; conditions: S. cerevisiae rad50 strain growth inhibition, hits give high values
# Summary of the method: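 DNA repair mutant yeast, compound exposure, growth read-out; inhibition is taken relative to vehicle.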
# [2] = NCI Yeast Anticancer Drug Screen. Data for the mec2-1 strain (AID 157); conditions: S. cerevisiae mec2-1 strain, hits give high values
# Summary of the method: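 Vehicle-treated cultures served as reference for growth inhibition of compound-exposed mec2-1 yeast.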
# [3] = NCI Yeast Anticancer Drug Screen. Data for the sgs1 mgt1 strain (AID 161);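 further: 0% = growth of cultures given vehicle only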; conditions: S. cerevisiae sgs1 mgt1 strain, hits give high values
# Summary of the method: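 Mutant yeast exposed to compound; growth scored against vehicle-only wells.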
# [4] = NCI Yeast Anticancer Drug Screen. Data for the cln2 rad14 strain (AID 165);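 further: 0% = growth equal to vehicle treated cultures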; conditions: S. cerevisiae cln2 rad14 strain, hits give high values
# Summary of the method: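 Each compound was tested on cln2 rad14 yeast. Inhibition of growth was calculated against vehicle-exposed controls.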
# [5] = NCI Yeast Anticancer Drug Screen. Data for the bub3 strain (AID 167); conditions: S. cerevisiae bub3 mutant strain, hits give high values
# Summary of the method: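 In this screen, a yeast mutant lacking normal mitotic checkpoint function is challenged with compound. Relative growth versus vehicle gives the inhibition value.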
# [6] = NCI Yeast Anticancer Drug Screen. Data for the mlh1 rad18 strain (AID 175); conditions: S. cerevisiae mlh1 rad18 strain growth inhibition, hits give high values
# Summary of the method: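 Vehicle-treated cultures served as the reference for growth inhibition in a yeast strain carrying DNA damage repair alterations exposed to each compound.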
# [7] = at 5.0 µM (retest, dose inferred, filed as 0.5)
# [8] = at 50.0 µM (retest, dose inferred, filed as 5.0)
SMILES,"growth inhibition [1, 7]","growth inhibition [1, 8]",growth inhibition ([1]; at 50.0 µM),"growth inhibition [2, 7]","growth inhibition [2, 8]",growth inhibition ([2]; at 50.0 µM),"growth inhibition [3, 7]","growth inhibition [3, 8]",growth inhibition ([3]; at 50.0 µM),"growth inhibition [4, 7]","growth inhibition [4, 8]",growth inhibition ([4]; at 50.0 µM),"growth inhibition [5, 7]","growth inhibition [5, 8]",growth inhibition ([5]; at 50.0 µM),"growth inhibition [6, 7]","growth inhibition [6, 8]",growth inhibition ([6]; at 50.0 µM)
CC(/C=C/c1ccco1)=N\NC(=S)NCC(C)C,13%,80% (active),63.5%,-20%,53%,61.9%,38%,86% (active),81.2% (active),16%,61%,64.4%,30%,87% (active),83.5% (active),25%,88% (active),75.5% (active)
COc1ccc(C(c2c(O)c3ccccc3oc2=O)N2CCOCC2)cc1 (stereo not given),-30%,-14%,-8.2%,-10%,-6%,-3.1%,-13%,-29%,-34.9%,-19%,-17%,76.5% (active),-14%,22%,-14%,-34%,-30%,-12%
O=C(CCCN1CCC2(CC1)CC(c1ccccc1)OC2=O)c1ccc(F)cc1 (stereo not given),48%,76% (active),86.3% (active),33%,65%,87.9% (active),44%,87% (active),94.7% (active),41%,84% (active),89.8% (active),39%,90% (active),95.2% (active),34%,63%,95.9% (active)
CC(C)(C)CC(C)(C)c1ccc(Oc2ccc([N+](=O)[O-])cc2S(=O)(=O)O)cc1,-2%,21%,14.8%,-6%,-1%,0.05%,-1%,32%,64.5%,4%,-4%,-23.4%,-2%,-13%,5.45%,5%,26%,24.7%
COc1ccc(Cc2ccccc2C(=O)O)c2ccccc12,97% (active),96% (active),99.1% (active),98% (active),98% (active),99.2% (active),97% (active),99% (active),99.5% (active),95% (active),96% (active),98.7% (active),96% (active),98% (active),98.9% (active),97% (active),98% (active),99% (active)
CCN1/C(=C\c2cc(C)nc(-c3ccccc3)[n+]2C)C=Cc2ccccc21,29%,97% (active),98% (active),27%,99% (active),98.1% (active),27%,99% (active),98.7% (active),43%,98% (active),98.8% (active),64%,99% (active),98.8% (active),48%,99% (active),98.7% (active)
CN(C)CCC(/C=C/c1ccccc1)=N\Nc1ccc(Cl)cc1,27%,99% (active),99.2% (active),17%,99% (active),99% (active),56%,100% (active),99.1% (active),12%,99% (active),99.2% (active),46%,99% (active),99.3% (active),42%,99% (active),85.3% (active)
COc1nc(N)c(N=O)c(OCc2ccccc2)n1,83% (active),97% (active),89% (active),99% (active),98% (active),92.6% (active),62%,57%,91.4% (active),55%,98% (active),89.8% (active),97% (active),98% (active),91.6% (active),99% (active),97% (active),89.3% (active)
CCCNC(=S)N/N=C(/C)c1nccc2ccccc12,9%,86% (active),38.1%,4%,98% (active),20.4%,7%,88% (active),70% (active),-8%,7%,17.9%,0%,78% (active),14.8%,3%,93% (active),29.4%
C(CCCCCN1CCCCC1)CCCCN1CCCCC1,-14%,-9%,-2.7%,-20%,-8%,5.4%,3%,-14%,7.2%,3%,6%,6.75%,-11%,-18%,-27.2%,-1%,10%,6.85%
